These sequences were tested against PITX2 (Homo sapiens, UniProt Q99697 72-157) (assay: PBM; 200 nM protein, PBS). Conditions: dsDNA, one strand shown.
In the case of ACGTTCTG, the binding signal is reported as 8.19 upbm affinity estimate (log intensity, higher = more binding, comparable within an allelic series).
With AAGATAAT the binding signal was 10.6 upbm affinity estimate (log intensity, higher = more binding, comparable within an allelic series).
In the case of CTAGCGAG, the binding signal is reported as 8.11 upbm affinity estimate (log intensity, higher = more binding, comparable within an allelic series).
For AGCACGCC, the binding signal was 8.07 upbm affinity estimate (log intensity, higher = more binding, comparable within an allelic series).
ACCACCGT was tested, and the binding signal was 8.12 upbm affinity estimate (log intensity, higher = more binding, comparable within an allelic series).
With AGATCAAC the binding signal was 10.1 upbm affinity estimate (log intensity, higher = more binding, comparable within an allelic series).
With GTGCCAGA the binding signal was 8.11 upbm affinity estimate (log intensity, higher = more binding, comparable within an allelic series).
In the case of GAGATCAC, the binding signal is reported as 9.79 upbm affinity estimate (log intensity, higher = more binding, comparable within an allelic series).
With AGGGATAG the binding signal was 9.94 upbm affinity estimate (log intensity, higher = more binding, comparable within an allelic series).
For GTCCACTA, the binding signal was 7.94 upbm affinity estimate (log intensity, higher = more binding, comparable within an allelic series).
For TAAGCTTA, the binding signal was 12.3 upbm affinity estimate (log intensity, higher = more binding, comparable within an allelic series).
CAGACACG was tested, and the binding signal was 7.83 upbm affinity estimate (log intensity, higher = more binding, comparable within an allelic series).
GGATACTA was tested, and the binding signal was 9.25 upbm affinity estimate (log intensity, higher = more binding, comparable within an allelic series).
For GCGTACCC, the binding signal was 8.02 upbm affinity estimate (log intensity, higher = more binding, comparable within an allelic series).
ATCCTTAC was tested, and the binding signal was 9.47 upbm affinity estimate (log intensity, higher = more binding, comparable within an allelic series).
For TATTAGCA, the binding signal was 10.1 upbm affinity estimate (log intensity, higher = more binding, comparable within an allelic series).
GGAGGAAC was tested, and the binding signal was 8.06 upbm affinity estimate (log intensity, higher = more binding, comparable within an allelic series).
With ATCTAATG the binding signal was 9.77 upbm affinity estimate (log intensity, higher = more binding, comparable within an allelic series).
In the case of CGTTGTCA, the binding signal is reported as 8.02 upbm affinity estimate (log intensity, higher = more binding, comparable within an allelic series).
ATTCAAAT was tested, and the binding signal was 9.75 upbm affinity estimate (log intensity, higher = more binding, comparable within an allelic series).
ACTAAGCC was tested, and the binding signal was 12.4 upbm affinity estimate (log intensity, higher = more binding, comparable within an allelic series).
CCTACGTC was tested, and the binding signal was 7.98 upbm affinity estimate (log intensity, higher = more binding, comparable within an allelic series).
With AAGCCCTA the binding signal was 10.4 upbm affinity estimate (log intensity, higher = more binding, comparable within an allelic series).
With ACCATCGT the binding signal was 7.89 upbm affinity estimate (log intensity, higher = more binding, comparable within an allelic series).
With GCCTCACC the binding signal was 8.04 upbm affinity estimate (log intensity, higher = more binding, comparable within an allelic series).
In the case of GAGAGGCC, the binding signal is reported as 7.88 upbm affinity estimate (log intensity, higher = more binding, comparable within an allelic series).
With CCTGCTTA the binding signal was 10.3 upbm affinity estimate (log intensity, higher = more binding, comparable within an allelic series).
In the case of ACTTGATC, the binding signal is reported as 10.2 upbm affinity estimate (log intensity, higher = more binding, comparable within an allelic series).
For CCGTACCC, the binding signal was 7.91 upbm affinity estimate (log intensity, higher = more binding, comparable within an allelic series).
For AAGCTGAA, the binding signal was 9.66 upbm affinity estimate (log intensity, higher = more binding, comparable within an allelic series).
With ATAGGCTC the binding signal was 9.54 upbm affinity estimate (log intensity, higher = more binding, comparable within an allelic series).
AGGGCTTA was tested, and the binding signal was 12.3 upbm affinity estimate (log intensity, higher = more binding, comparable within an allelic series).
For CGGAATCC, the binding signal was 10.1 upbm affinity estimate (log intensity, higher = more binding, comparable within an allelic series).
For CATGTTCG, the binding signal was 8.09 upbm affinity estimate (log intensity, higher = more binding, comparable within an allelic series).
For CACTAGTG, the binding signal was 8.21 upbm affinity estimate (log intensity, higher = more binding, comparable within an allelic series).
In the case of ACTGGTGC, the binding signal is reported as 7.7 upbm affinity estimate (log intensity, higher = more binding, comparable within an allelic series).
For AGCGTGGG, the binding signal was 8.14 upbm affinity estimate (log intensity, higher = more binding, comparable within an allelic series).
In the case of ACGTTCCG, the binding signal is reported as 7.96 upbm affinity estimate (log intensity, higher = more binding, comparable within an allelic series).
For GCACGCCA, the binding signal was 7.9 upbm affinity estimate (log intensity, higher = more binding, comparable within an allelic series).
In the case of AAGCTTAG, the binding signal is reported as 11.4 upbm affinity estimate (log intensity, higher = more binding, comparable within an allelic series).

— PMC11006913
